PubChem BioAssay AID1159580 (chemical genetic matrix, 2015)
Among all 5,500 compounds or so, about 2,000 (36%) were called active. Inconclusive results (about 18%) are left out. Cut-off read from the data, not from the text of the source: active = normalized growth mostly below about 0.91 (no sharp cut-off); inconclusive = no clear call, values can overlap the other calls; inactive = mostly above about 0.92. The list shows a part of the results.

Assay: chemical genetic growth profiling, strain panel (AID 1159580);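 note: tested at 20 µM; growth read once vehicle control cultures reached saturation at 30 °C; 1 = growth at the plate median or of vehicle wells; lower values mean less growth of the strain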
Conditions: S. cerevisiae deletion strains, growth OD

Measured: normalized growth

Nc1nc(F)nc2c1ncn2[C@@H]1O[C@H](COP(=O)(O)O)[C@@H](O)[C@@H]1O
inactive: locus YAL021C, strain ccr4, stronger effect = lower value 0.989 | locus YAL026C, strain drs2, stronger effect = lower value 0.999 | locus YAL030W, strain snc1, stronger effect = lower value 1 | locus YBL061C, strain skt5, stronger effect = lower value 0.997 | locus YBR009C, strain hhf1, stronger effect = lower value 1.01 | locus YBR023C, strain chs3, stronger effect = lower value 0.999 | locus YBR171W, strain sec66, stronger effect = lower value 1 | locus YBR231C, strain swc5, stronger effect = lower value 0.999 | locus YBR279W, strain paf1, stronger effect = lower value 1 | locus YCL011C, strain gbp2, stronger effect = lower value 0.994 | locus YCL016C, strain dcc1, stronger effect = lower value 0.997 | locus YCL061C, strain MRC1, stronger effect = lower value 0.989 | locus YCL069W, strain vba3, stronger effect = lower value 0.993 | locus YCR088W, strain abp1, stronger effect = lower value 0.992 | locus YDL005C, strain med2, stronger effect = lower value 0.984 | locus YDL040C, strain nat1, stronger effect = lower value 0.997 | locus YDR001C, strain nth1, stronger effect = lower value 0.993 | locus YDR069C, strain doa4, stronger effect = lower value 0.997 | locus YDR137W, strain rgp1, stronger effect = lower value 1 | locus YDR159W, strain sac3, stronger effect = lower value 0.985 | locus YDR195W, strain ref2 0.968 | locus YDR297W, strain sur2, stronger effect = lower value 1.01 | locus YDR334W, strain swr1, stronger effect = lower value 0.991 | locus YDR335W, strain msn5, stronger effect = lower value 0.997 | locus YDR392W, strain spt3, stronger effect = lower value 0.976 | locus YEL003W, strain gim4, stronger effect = lower value 0.995 | locus YEL037C, strain rad23, stronger effect = lower value 0.993 | locus YEL061C, strain CIN8 (second series), stronger effect = lower value 0.994 | locus YER015W, strain faa2, stronger effect = lower value 0.995 | locus YER016W, strain bim1, stronger effect = lower value 0.993 | locus YER111C, strain swi4, stronger effect = lower value 1 | locus YER155C, strain BEM2 (second series), stronger effect = lower value 0.993 | locus YFR010W, strain ubp6, stronger effect = lower value 1.01 | locus YGL167C, strain pmr1, stronger effect = lower value 0.989 | locus YGL173C, strain kem1, stronger effect = lower value 1 | locus YGL227W, strain vid30, stronger effect = lower value 0.992 | locus YGL240W, strain doc1, stronger effect = lower value 0.984 | locus YGL253W, strain hxk2, stronger effect = lower value 0.998 | locus YHR013C, strain ard1, stronger effect = lower value 0.99 | locus YHR027C, strain rpn1, stronger effect = lower value 0.986 | locus YHR030C, strain SLT2, stronger effect = lower value 1.03 | locus YHR079C, strain IRE1, stronger effect = lower value 1.04 | locus YHR142W, strain chs7, stronger effect = lower value 0.991 | locus YJL092W, strain hpr5, stronger effect = lower value 0.982 | locus YJL095W, strain BCK1 (second series), stronger effect = lower value 0.994 | locus YJL095W, strain BCK1, stronger effect = lower value 0.993 | locus YJL115W, strain asf1, stronger effect = lower value 0.991 | locus YJL129C, strain trk1, stronger effect = lower value 0.994 | locus YJL154C, strain vps35, stronger effect = lower value 0.998 | locus YJL164C, strain tpk1, stronger effect = lower value 0.982 | locus YJL166W, strain qcr8, stronger effect = lower value 1 | locus YJL187C, strain SWE1, stronger effect = lower value 0.989 | locus YJR066W, strain TOR1, stronger effect = lower value 0.967 | locus YKL160W, strain elf1, stronger effect = lower value 1 | locus YKR026C, strain gcn3, stronger effect = lower value 0.977 | locus YKR091W, strain srl3, stronger effect = lower value 0.997 | locus YLL001W, strain dnm1, stronger effect = lower value 0.987 | locus YLL026W, stronger effect = lower value 0.989 | locus YLL041C, strain sdh2, stronger effect = lower value 0.997 | locus YLR027C, strain aat2, stronger effect = lower value 1 | locus YLR113W, strain HOG1, stronger effect = lower value 0.979 | locus YLR221C, strain rsa3, stronger effect = lower value 1 | locus YLR258W, strain gsy2, stronger effect = lower value 0.992 | locus YLR262C, strain YPT6 (second series), stronger effect = lower value 1 | locus YLR320W, strain mms22, stronger effect = lower value 0.968 | locus YLR342W, strain FKS1, stronger effect = lower value 0.999 | locus YLR357W, strain rsc2, stronger effect = lower value 0.994 | locus YLR370C, strain arc18, stronger effect = lower value 0.998 | locus YLR384C, strain iki3, stronger effect = lower value 0.982 | locus YML120C, strain ndi1, stronger effect = lower value 1.01 | locus YMR058W, strain fet3, stronger effect = lower value 1 | locus YMR125W, strain sto1, stronger effect = lower value 0.981 | locus YMR129W, stronger effect = lower value 1.01 | locus YMR205C, strain PFK2, stronger effect = lower value 0.975 | locus YMR231W, strain pep5, stronger effect = lower value 0.995 | locus YNL071W, strain lat1, stronger effect = lower value 0.995 | locus YNL183C, strain NPR1, stronger effect = lower value 0.96 | locus YNL209W, strain ssb2, stronger effect = lower value 1 | locus YNL248C, strain rpa49, stronger effect = lower value 0.996 | locus YNL322C, strain KRE1 (second series), stronger effect = lower value 0.99 | locus YNR049C, strain mso1, stronger effect = lower value 0.995 | locus YOR001W, strain rrp6, stronger effect = lower value 1 | locus YOR070C, strain gyp1, stronger effect = lower value 1 | locus YOR080W, strain dia2, stronger effect = lower value 0.989 | locus YOR083W, strain WHI5, stronger effect = lower value 1 | locus YOR106W, strain vam3, stronger effect = lower value 1.02 | locus YOR231W, strain MKK1, stronger effect = lower value 1.04 | locus YOR265W, strain rbl2, stronger effect = lower value 1 | locus YOR270C, strain vph1, stronger effect = lower value 0.977 | locus YOR290C, strain snf2, stronger effect = lower value 0.979 | locus YPL051W, strain arl3, stronger effect = lower value 1 | locus YPL078C, strain atp4, stronger effect = lower value 0.991 | locus YPL106C, strain sse1, stronger effect = lower value 1 | locus YPL240C, strain hsp82, stronger effect = lower value 1.01 | locus YPL256C, strain CLN2, stronger effect = lower value 1.03
